Hit rate of the full screen: of about 5,500 compounds, about 2,000 (36%) were called active. Not shown: some 18% with an inconclusive outcome. Cut-off read from the data, not from the text of the source: active = normalized growth mostly below about 0.91 (no sharp cut-off); inconclusive = no clear call, values can overlap the other calls; inactive = mostly above about 0.92. The list shows a part of the results.
Test: chemical genetic growth profiling, strain panel (AID 1159580);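 note: tested at 20 µM; growth read once vehicle control cultures reached saturation at 30 °C; 1 = growth at the plate median or of vehicle wells; lower values mean less growth of the strain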
Conditions: growth OD

Measured: normalized growth

C[C@@H]1CC[C@H]2C(C)(C)C3CC12CC[C@@]3(C)O (some centres not stated)
active: S. cerevisiae deletion strains, locus YKL160W, strain elf1, hits give low values 0.813 | S. cerevisiae deletion strains, locus YLL026W, hits give low values 0.747 | S. cerevisiae deletion strains, locus YLL041C, strain sdh2, hits give low values 0.926 | S. cerevisiae deletion strains, locus YLR027C, strain aat2, hits give low values 0.781 | S. cerevisiae deletion strains, locus YLR221C, strain rsa3, hits give low values 0.745 | S. cerevisiae deletion strains, locus YLR258W, strain gsy2, hits give low values 0.831 | S. cerevisiae deletion strains, locus YLR262C, strain YPT6 (second series), hits give low values 0.549 | S. cerevisiae deletion strains, locus YLR320W, strain mms22, hits give low values 0.628 | S. cerevisiae deletion strains, locus YLR330W, strain CHS5, hits give low values 0.876 | S. cerevisiae deletion strains, locus YLR342W, strain FKS1, hits give low values 0.861 | S. cerevisiae deletion strains, locus YLR357W, strain rsc2, hits give low values 0.754 | S. cerevisiae deletion strains, locus YLR418C, strain cdc73, hits give low values 0.824 | S. cerevisiae deletion strains, locus YML120C, strain ndi1, hits give low values 0.786 | S. cerevisiae deletion strains, locus YMR058W, strain fet3, hits give low values 0.891 | S. cerevisiae deletion strains, locus YMR125W, strain sto1, hits give low values 0.83 | S. cerevisiae deletion strains, locus YMR205C, strain PFK2, hits give low values 0.697 | S. cerevisiae deletion strains, locus YMR231W, strain pep5, hits give low values 0.878 | S. cerevisiae deletion strains, locus YNL071W, strain lat1, hits give low values 0.616 | S. cerevisiae deletion strains, locus YNL209W, strain ssb2, hits give low values 0.869 | S. cerevisiae deletion strains, locus YNL233W, strain BNI4, hits give low values 0.83 | S. cerevisiae deletion strains, locus YNL248C, strain rpa49, hits give low values 0.879 | S. cerevisiae deletion strains, locus YNL298W, strain CLA4, hits give low values 0.884 | S. cerevisiae deletion strains, locus YNR052C, strain pop2, hits give low values 0.865 | S. cerevisiae deletion strains, locus YOR001W, strain rrp6, hits give low values 0.81 | S. cerevisiae deletion strains, locus YOR070C, strain gyp1, hits give low values 0.813 | S. cerevisiae deletion strains, locus YOR083W, strain WHI5, hits give low values 0.743 | S. cerevisiae deletion strains, locus YOR106W, strain vam3, hits give low values 0.713 | S. cerevisiae deletion strains, locus YOR265W, strain rbl2, hits give low values 0.916 | S. cerevisiae deletion strains, locus YOR270C, strain vph1, hits give low values 0.618 | S. cerevisiae deletion strains, locus YOR290C, strain snf2, hits give low values 0.784 | S. cerevisiae deletion strains, locus YPL051W, strain arl3, hits give low values 0.707 | S. cerevisiae deletion strains, locus YPL078C, strain atp4, hits give low values 0.837 | S. cerevisiae deletion strains, locus YPL106C, strain sse1, hits give low values 0.654
inactive: S. cerevisiae deletion strains, locus YJR066W, strain TOR1, hits give low values 0.975 | S. cerevisiae deletion strains, locus YKL009W, strain mrt4, hits give low values 0.893 | S. cerevisiae deletion strains, locus YKL068W, hits give low values 1.01 | S. cerevisiae deletion strains, locus YKL085W, strain MDH1 (second series), hits give low values 0.961 | S. cerevisiae deletion strains, locus YKL085W, strain MDH1, hits give low values 0.961 | S. cerevisiae deletion strains, locus YKL190W, strain CNB1, hits give low values 1.01 | S. cerevisiae deletion strains, locus YKR001C, strain vps1, hits give low values 0.933 | S. cerevisiae deletion strains, locus YKR026C, strain gcn3, hits give low values 0.994 | S. cerevisiae deletion strains, locus YKR091W, strain srl3, hits give low values 0.934 | S. cerevisiae deletion strains, locus YLL001W, strain dnm1, hits give low values 0.949 | S. cerevisiae deletion strains, locus YLR039C, strain RIC1, hits give low values 0.849 | S. cerevisiae deletion strains, locus YLR058C, strain SHM2, hits give low values 1 | S. cerevisiae deletion strains, locus YLR102C, strain apc9, hits give low values 0.989 | S. cerevisiae deletion strains, locus YLR113W, strain HOG1, hits give low values 0.968 | S. cerevisiae deletion strains, locus YLR262C, strain YPT6, hits give low values 0.841 | S. cerevisiae deletion strains, locus YLR268W, strain sec22, hits give low values 0.961 | S. cerevisiae deletion strains, locus YLR342W, strain FKS1 (second series), hits give low values 0.886 | S. cerevisiae deletion strains, locus YLR370C, strain arc18, hits give low values 0.92 | S. cerevisiae deletion strains, locus YLR371W, strain rom2, hits give low values 0.915 | S. cerevisiae deletion strains, locus YLR384C, strain iki3, hits give low values 0.988 | S. cerevisiae deletion strains, locus YML016C, strain PPZ1, hits give low values 1.01 | S. cerevisiae deletion strains, locus YML032C, strain rad52, hits give low values 0.917 | S. cerevisiae deletion strains, locus YML124C, strain tub3, hits give low values 0.99 | S. cerevisiae deletion strains, locus YMR078C, strain ctf18, hits give low values 0.998 | S. cerevisiae deletion strains, locus YMR129W, hits give low values 1.01 | S. cerevisiae deletion strains, locus YMR223W, strain ubp8, hits give low values 0.952 | S. cerevisiae deletion strains, locus YMR307W, strain GAS1, hits give low values 0.707 | S. cerevisiae deletion strains, locus YNL067W, strain RPL9B, hits give low values 0.987 | S. cerevisiae deletion strains, locus YNL183C, strain NPR1, hits give low values 0.976 | S. cerevisiae deletion strains, locus YNL250W, strain rad50, hits give low values 0.956 | S. cerevisiae deletion strains, locus YNL271C, strain bni1, hits give low values 0.938 | S. cerevisiae deletion strains, locus YNL307C, strain MCK1, hits give low values 0.977 | S. cerevisiae deletion strains, locus YNL322C, strain KRE1 (second series), hits give low values 0.971 | S. cerevisiae deletion strains, locus YNR049C, strain mso1, hits give low values 1 | S. cerevisiae deletion strains, locus YOL006C, strain TOP1, hits give low values 0.982 | S. cerevisiae deletion strains, locus YOL012C, strain htz1 0.706 | S. cerevisiae deletion strains, locus YOL147C, strain pex11, hits give low values 0.965 | S. cerevisiae deletion strains, locus YOR061W, strain CKA2, hits give low values 0.958 | S. cerevisiae deletion strains, locus YOR069W, strain VPS5, hits give low values 0.998 | S. cerevisiae deletion strains, locus YOR080W, strain dia2, hits give low values 0.967 | S. cerevisiae deletion strains, locus YOR136W, strain idh2, hits give low values 0.959 | S. cerevisiae deletion strains, locus YOR144C, strain elg1, hits give low values 0.972 | S. cerevisiae deletion strains, locus YOR184W, strain ser1, hits give low values 0.9 | S. cerevisiae deletion strains, locus YOR231W, strain MKK1, hits give low values 0.986 | S. cerevisiae deletion strains, locus YOR316C, strain cot1, hits give low values 0.987 | S. cerevisiae deletion strains, locus YPL240C, strain hsp82, hits give low values 0.952 | S. cerevisiae deletion strains, locus YPL241C, strain CIN2, hits give low values 1.02 | S. cerevisiae deletion strains, locus YPL256C, strain CLN2, hits give low values 0.969 | S. cerevisiae deletion strains, locus YPR119W, strain clb2, hits give low values 1 | S. cerevisiae deletion strains, locus YPR141C, strain kar3, hits give low values 0.991 | S. cerevisiae deletion strains, locus YPR163C, strain tif3, hits give low values 0.993 | S. cerevisiae deletion strains, locus YPR167C, strain met16, hits give low values 0.981 | S. cerevisiae deletion strains, strain wtn01, hits give low values 0.926 | S. cerevisiae strains, strain wild type, hits give low values 0.965

Source: PubChem BioAssay AID1159580 (chemical genetic matrix, 2015)
